Measured values: publication PMC5540273 (PLoS ONE, 2017)

Assays:
Conditions in all cases: concentration: 1 μM, replicates: in singlicate; n = 1
PCTK2 = tested on: T1, PCTK2
T1 construct: gene CDK17

PCTK3 = tested on: T2, PCTK3
T2 construct: gene CDK18

PDGFRA = tested on: PDGFRA
PDGFRB = tested on: PDGFRB
PDPK1 = tested on: PDPK1
PFTAIRE2 = tested on: PFTAIRE2
PFTK1 = tested on: T3, PFTK1
T3 construct: gene CDK14

PHKG1 = tested on: PHKG1
PHKG2 = tested on: PHKG2
PIK3C2B = tested on: PIK3C2B
PIK3C2G = tested on: PIK3C2G
PIK3CA = tested on: PIK3CA
PIK3CB = tested on: PIK3CB
PIK3CD = tested on: PIK3CD
PIK3CG = tested on: PIK3CG
PIK4CB = tested on: T4, PIK4CB
T4 construct: gene PI4KB

PIKFYVE = tested on: PIKFYVE
PIM1 = tested on: PIM1
PIM2 = tested on: PIM2
PIM3 = tested on: PIM3
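Further: KINOMEscan kinase panel screen.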

Row | Compound | %Inh (PCTK2) | %Inh (PCTK3) | %Inh (PDGFRA) | %Inh (PDGFRB) | %Inh (PDPK1) | %Inh (PFTAIRE2) | %Inh (PFTK1) | %Inh (PHKG1) | %Inh (PHKG2) | %Inh (PIK3C2B) | %Inh (PIK3C2G) | %Inh (PIK3CA) | %Inh (PIK3CB) | %Inh (PIK3CD) | %Inh (PIK3CG) | %Inh (PIK4CB) | %Inh (PIKFYVE) | %Inh (PIM1) | %Inh (PIM2) | %Inh (PIM3)
1 | Nc1ncc(-c2cn[nH]c2)c2scc(-c3ccc4c(c3)CCN4C(=O)Cc3ccccc3)c12 [GSK2593067] | 0% | 29% | 96% | 100% | 65% | 0% | 0% | 0% | 0% | 0% | 0% | 0% | 0% | 5% | 0% | 25% | 0% | 0% | 0% | 0%
2 | Nc1cccc(-c2ccc3c(N)n[nH]c3c2)c1 [GSK2193613] | 19% | 4% | 9% | 29% | 0% | 13% | 30% | 0% | 11% | 0% | 0% | 0% | 40% | 2% | 0% | 0% | 0% | 11% | 0% | 0%
3 | CN(c1ccc2c(c1)nc(NCc1ccccc1)n2C)c1ccnc(Nc2ccc(CS(C)(=O)=O)cc2)n1.Cl [GW811603] | 0% | 0% | 99.8% | 100% | 0% | 38% | 0% | 8% | 0% | 0% | 0% | 0% | 41% | 0% | 29% | 26% | 50% | 0% | 0% | 0%
4 | CCOc1nccc(-c2c(-c3ccc(F)cc3)ncn2C2CCNCC2)n1 [SB-249175] | 5% | 17% | 13% | 8% | 6% | 0% | 20% | 0% | 0% | 23% | 1% | 9% | 0% | 18% | 45% | 3% | 7% | 0% | 3% | 5%
5 | O=C(O)C(F)(F)F.O=c1[nH]ccc2nc(N[C@@H]3CCNC3)nc(Nc3cc(Cl)cc(Cl)c3)c12 [GSK2188764] | 22% | 25% | 46% | 94.8% | 76% | 20% | 27% | 96.1% | 94.7% | 13% | 18% | 7% | 25% | 43% | 53% | 56% | 20% | 44% | 0% | 66%
6 | CN(C)CCNS(=O)(=O)c1ccc(-c2ccnc3[nH]ccc23)cc1 [GSK977620] | 0% | 0% | 0% | 54% | 0% | 6% | 0% | 25% | 7% | 0% | 0% | 0% | 0% | 9% | 8% | 0% | 0% | 1% | 0% | 0%
7 | COc1cc(Nc2nccc(N3CCC(NS(=O)(=O)c4ccc(NC(C)=O)cc4)CC3)n2)cc(OC)c1OC [GSK1379825] | 0% | 25% | 6% | 90% | 21% | 0% | 5% | 0% | 0% | 0% | 9% | 0% | 0% | 91.6% | 99.7% | 9% | 82% | 0% | 0% | 0%
8 | CN(c1ccc(F)c(NC(=O)c2cccc(OC(C)(C)C#N)c2Cl)c1)c1ccc2nc(NC(=O)C3CC3)sc2n1 | 0% | 0% | 97.8% | 100% | 36% | 11% | 0% | 7% | 0% | 15% | 30% | 0% | 9% | 0% | 5% | 0% | 50% | 0% | 14% | 6%
9 | CC(C)c1nc(-c2ccc(F)c(NS(=O)(=O)c3c(F)cccc3F)c2)c(-c2ccnc(Nc3ccc(N4CCOCC4)nc3)n2)s1 [GSK1804250] | 94.9% | 76% | 88% | 99.6% | 11% | 11% | 71% | 0% | 9% | 17% | 0% | 0% | 0% | 10% | 0% | 0% | 66% | 7% | 0% | 0%
10 | Fc1cc(Cl)ccc1Nc1ccnc2cc(-c3ccc(CN4CCOCC4)o3)ccc12 [GW560109] | 0% | 0% | 99.6% | 100% | 8% | 12% | 0% | 13% | 0% | 0% | 0% | 0% | 0% | 21% | 0% | 16% | 5% | 0% | 0% | 0%
11 | COc1cccc2c(-c3ccncc3)c(-c3ccc(F)cc3)nn12 [GW468513] | 11% | 0% | 0% | 21% | 10% | 5% | 0% | 18% | 0% | 0% | 0% | 0% | 0% | 11% | 0% | 0% | 0% | 9% | 0% | 0%
12 | Cc1cc(-c2c(-c3ccc(F)cc3)ncn2CCCN2CCOCC2)nc(N)n1 [SB-222517] | 0% | 0% | 0% | 16% | 0% | 0% | 0% | 12% | 0% | 28% | 20% | 23% | 0% | 0% | 36% | 46% | 0% | 11% | 26% | 15%
13 | Cl.Cl.NCC(NC(=O)c1cc(-c2cccnc2)c(-c2ccnc3[nH]ccc23)s1)c1ccccc1 (centres unmarked) [GSK1323434] | 14% | 0% | 0% | 28% | 26% | 29% | 28% | 7% | 2% | 0% | 0% | 0% | 0% | 2% | 0% | 0% | 59% | 16% | 0% | 0%
14 | CCNC(=O)/C=C/c1n[nH]c2cc(Sc3ccccc3C(=O)NC)ccc12 | 0% | 10% | 100% | 99.9% | 6% | 0% | 13% | 14% | 19% | 0% | 1% | 13% | 21% | 0% | 36% | 0% | 1% | 35% | 5% | 0%
15 | CC(=O)Nc1cn2nc(Oc3cccc(NC(=O)c4cccc(C(F)(F)F)c4)c3)ccc2n1 | 0% | 6% | 99.6% | 100% | 9% | 0% | 3% | 31% | 0% | 0% | 0% | 0% | 0% | 0% | 0% | 0% | 0% | 9% | 9% | 0%
16 | Cl.Cl.NC(CNC(=O)c1cc(Br)c(-c2ccnc3[nH]ccc23)s1)c1ccccc1 (centres unmarked) [GSK1322949] | 14% | 0% | 8% | 63% | 76% | 40% | 22% | 74% | 56% | 0% | 0% | 1% | 0% | 0% | 22% | 0% | 0% | 40% | 0% | 34%
17 | O=C(Nc1c(F)cccc1F)c1cc(C(=O)c2ccccc2F)c[nH]1 [GSK1326180] | 0% | 0% | 0% | 14% | 0% | 10% | 20% | 0% | 0% | 0% | 0% | 0% | 0% | 0% | 0% | 0% | 0% | 0% | 0% | 0%
18 | Cn1cc(-c2ccc3c(c2)CCN3C(=O)Cc2cc(F)cc(F)c2F)c2c(N)ncnc21 [GSK2634140] | 0% | 7% | 59% | 98% | 0% | 3% | 10% | 0% | 0% | 82% | 0% | 0% | 62% | 0% | 7% | 0% | 0% | 12% | 0% | 0%
19 | COc1ccc(C)c(Nc2ccnc(Nc3ccc(-c4cnc[nH]4)cc3)n2)c1.Cl [GW784041] | 10% | 2% | 0% | 76% | 0% | 0% | 0% | 0% | 8% | 0% | 11% | 0% | 0% | 0% | 11% | 58% | 0% | 0% | 9% | 0%
